How the values were obtained:
[1] = target: T1, Testis-specific serine/threonine-protein kinase 1 (Homo sapiens) (UniProt Q9BXA7); conditions: at 1 µM
T1 sequence (whole entry): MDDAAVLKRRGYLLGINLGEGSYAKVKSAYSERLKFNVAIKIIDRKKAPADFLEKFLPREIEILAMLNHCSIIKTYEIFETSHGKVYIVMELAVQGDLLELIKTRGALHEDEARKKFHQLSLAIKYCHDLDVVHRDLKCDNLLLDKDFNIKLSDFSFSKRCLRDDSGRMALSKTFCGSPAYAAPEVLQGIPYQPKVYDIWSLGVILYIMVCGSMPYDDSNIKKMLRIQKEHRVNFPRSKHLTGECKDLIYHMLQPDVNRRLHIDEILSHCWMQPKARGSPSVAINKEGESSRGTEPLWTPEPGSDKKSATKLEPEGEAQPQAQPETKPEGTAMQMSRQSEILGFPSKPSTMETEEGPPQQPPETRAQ

[2] = target: T1, Testis-specific serine/threonine-protein kinase 1 (Homo sapiens); conditions: at 10 µM
[3] = target: T2, Testis-specific serine/threonine-protein kinase 2 (Homo sapiens) (UniProt Q96PF2); conditions: at 10 µM
T2 sequence (whole entry): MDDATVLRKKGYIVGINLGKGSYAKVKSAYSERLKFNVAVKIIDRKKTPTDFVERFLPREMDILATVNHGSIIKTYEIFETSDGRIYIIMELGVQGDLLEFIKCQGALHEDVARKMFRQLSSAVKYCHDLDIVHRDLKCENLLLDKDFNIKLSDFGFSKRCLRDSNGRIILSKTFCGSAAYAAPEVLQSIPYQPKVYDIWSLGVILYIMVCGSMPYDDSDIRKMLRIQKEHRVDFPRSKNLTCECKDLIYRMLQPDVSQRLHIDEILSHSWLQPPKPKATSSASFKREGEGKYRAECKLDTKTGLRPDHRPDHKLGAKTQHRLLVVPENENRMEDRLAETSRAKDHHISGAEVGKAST

[4] = target: T3, Tyrosine-protein kinase Tec (Homo sapiens) (UniProt P42680); conditions: at 1 µM
T3 sequence (whole entry): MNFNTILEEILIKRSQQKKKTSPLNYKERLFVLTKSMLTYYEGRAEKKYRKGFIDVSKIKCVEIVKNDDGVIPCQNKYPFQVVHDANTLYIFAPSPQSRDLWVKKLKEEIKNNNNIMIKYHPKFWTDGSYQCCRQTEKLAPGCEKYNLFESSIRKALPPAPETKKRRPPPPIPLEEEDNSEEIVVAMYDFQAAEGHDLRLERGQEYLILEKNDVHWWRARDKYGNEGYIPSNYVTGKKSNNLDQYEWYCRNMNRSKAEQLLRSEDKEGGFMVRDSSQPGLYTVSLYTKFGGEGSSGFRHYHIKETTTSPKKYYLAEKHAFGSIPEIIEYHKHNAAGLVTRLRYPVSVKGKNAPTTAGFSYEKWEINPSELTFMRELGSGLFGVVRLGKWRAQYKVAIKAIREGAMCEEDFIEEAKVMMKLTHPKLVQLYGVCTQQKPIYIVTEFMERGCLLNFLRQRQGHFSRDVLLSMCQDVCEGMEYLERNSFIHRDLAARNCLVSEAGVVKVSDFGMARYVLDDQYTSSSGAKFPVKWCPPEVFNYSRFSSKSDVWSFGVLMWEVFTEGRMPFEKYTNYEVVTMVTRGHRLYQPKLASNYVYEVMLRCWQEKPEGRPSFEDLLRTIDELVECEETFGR

[5] = target: T3, Tyrosine-protein kinase Tec (Homo sapiens); conditions: at 10 µM
[6] = target: Angiopoietin-1 receptor (Homo sapiens) (UniProt Q02763); conditions: at 1 µM
[7] = target: Angiopoietin-1 receptor (Homo sapiens) (UniProt Q02763); conditions: at 10 µM
[8] = target: High affinity nerve growth factor receptor (Homo sapiens) (UniProt P04629); conditions: at 1 µM
[9] = target: High affinity nerve growth factor receptor (Homo sapiens) (UniProt P04629); conditions: at 10 µM
[10] = target: BDNF/NT-3 growth factors receptor (Homo sapiens) (UniProt Q16620); conditions: at 1 µM
[11] = target: BDNF/NT-3 growth factors receptor (Homo sapiens) (UniProt Q16620); conditions: at 10 µM
[12] = target: T4, Tyrosine-protein kinase TXK (Homo sapiens) (UniProt P42681); conditions: at 1 µM
T4 sequence (whole entry): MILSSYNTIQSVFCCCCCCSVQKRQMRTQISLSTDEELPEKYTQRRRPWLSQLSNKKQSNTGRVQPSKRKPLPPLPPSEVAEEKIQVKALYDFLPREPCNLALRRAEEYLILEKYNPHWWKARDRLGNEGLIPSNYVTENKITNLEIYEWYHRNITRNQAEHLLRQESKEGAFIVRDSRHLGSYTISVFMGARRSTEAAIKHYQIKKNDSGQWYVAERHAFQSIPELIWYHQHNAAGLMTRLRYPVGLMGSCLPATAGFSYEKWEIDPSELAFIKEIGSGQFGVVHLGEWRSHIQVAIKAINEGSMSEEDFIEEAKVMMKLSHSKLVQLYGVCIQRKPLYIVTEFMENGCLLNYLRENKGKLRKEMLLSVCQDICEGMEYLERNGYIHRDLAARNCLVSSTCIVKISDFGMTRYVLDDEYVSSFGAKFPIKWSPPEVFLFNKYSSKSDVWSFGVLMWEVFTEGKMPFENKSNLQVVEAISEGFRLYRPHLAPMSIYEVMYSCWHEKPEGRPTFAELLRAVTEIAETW

[13] = target: T4, Tyrosine-protein kinase TXK (Homo sapiens); conditions: at 10 µM
[14] = target: T5, Serine/threonine-protein kinase ULK2 (Homo sapiens) (UniProt Q8IYT8); conditions: at 1 µM
T5 sequence (whole entry): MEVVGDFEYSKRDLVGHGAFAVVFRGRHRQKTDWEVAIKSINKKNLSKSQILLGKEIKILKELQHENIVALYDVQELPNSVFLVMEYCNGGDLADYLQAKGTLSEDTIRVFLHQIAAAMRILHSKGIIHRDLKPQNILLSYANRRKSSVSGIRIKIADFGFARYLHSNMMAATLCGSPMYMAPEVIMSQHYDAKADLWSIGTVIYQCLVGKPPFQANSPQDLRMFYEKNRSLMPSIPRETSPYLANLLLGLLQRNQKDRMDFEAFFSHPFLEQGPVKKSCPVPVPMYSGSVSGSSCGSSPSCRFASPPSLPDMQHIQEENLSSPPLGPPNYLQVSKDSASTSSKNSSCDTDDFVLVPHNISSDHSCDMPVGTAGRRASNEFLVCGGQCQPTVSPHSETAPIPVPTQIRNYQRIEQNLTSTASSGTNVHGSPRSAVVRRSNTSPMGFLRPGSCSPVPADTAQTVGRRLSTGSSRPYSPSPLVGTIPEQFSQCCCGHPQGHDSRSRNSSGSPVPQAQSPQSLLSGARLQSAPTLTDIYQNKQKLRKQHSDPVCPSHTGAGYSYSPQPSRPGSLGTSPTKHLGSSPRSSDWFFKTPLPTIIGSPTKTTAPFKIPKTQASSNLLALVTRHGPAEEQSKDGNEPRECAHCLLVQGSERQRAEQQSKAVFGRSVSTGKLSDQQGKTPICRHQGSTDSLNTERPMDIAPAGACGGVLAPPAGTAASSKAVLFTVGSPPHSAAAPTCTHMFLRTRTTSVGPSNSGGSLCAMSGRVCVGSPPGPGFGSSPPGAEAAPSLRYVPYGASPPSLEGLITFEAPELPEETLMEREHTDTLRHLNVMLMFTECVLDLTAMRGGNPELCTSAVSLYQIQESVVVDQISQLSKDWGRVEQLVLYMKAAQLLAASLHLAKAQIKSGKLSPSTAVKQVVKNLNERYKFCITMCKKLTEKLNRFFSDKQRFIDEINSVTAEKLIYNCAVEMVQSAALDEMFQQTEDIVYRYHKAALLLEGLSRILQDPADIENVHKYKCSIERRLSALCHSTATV

[15] = target: T5, Serine/threonine-protein kinase ULK2 (Homo sapiens); conditions: at 10 µM
[16] = target: T6, Serine/threonine-protein kinase ULK3 (Homo sapiens) (UniProt Q6PHR2); conditions: at 1 µM
T6 sequence (whole entry): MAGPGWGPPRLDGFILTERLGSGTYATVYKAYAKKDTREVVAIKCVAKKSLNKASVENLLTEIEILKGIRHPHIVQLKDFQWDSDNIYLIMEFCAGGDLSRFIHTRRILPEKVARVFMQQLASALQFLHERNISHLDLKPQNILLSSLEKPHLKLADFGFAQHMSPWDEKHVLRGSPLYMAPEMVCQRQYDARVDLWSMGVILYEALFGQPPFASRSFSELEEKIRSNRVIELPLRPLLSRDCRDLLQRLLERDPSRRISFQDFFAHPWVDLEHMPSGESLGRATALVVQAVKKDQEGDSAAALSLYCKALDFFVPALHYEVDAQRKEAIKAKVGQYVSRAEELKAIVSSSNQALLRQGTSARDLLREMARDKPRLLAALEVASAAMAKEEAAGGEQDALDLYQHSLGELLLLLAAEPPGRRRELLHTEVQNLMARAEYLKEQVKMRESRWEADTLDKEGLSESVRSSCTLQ

[17] = target: T6, Serine/threonine-protein kinase ULK3 (Homo sapiens); conditions: at 10 µM
[18] = target: Serine/threonine-protein kinase VRK2 (Homo sapiens) (UniProt Q86Y07); conditions: at 1 µM
[19] = target: Serine/threonine-protein kinase VRK2 (Homo sapiens) (UniProt Q86Y07); conditions: at 10 µM
[20] = target: Serine/threonine-protein kinase WNK2 (Homo sapiens) (UniProt Q9Y3S1); conditions: at 1 µM;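 also: residual WNK2 kinase activity expressed as percent of uninhibited control, assayed in MOPS buffer at pH 7.0 containing EDTA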
Sequence of Serine/threonine-protein kinase WNK2 (Homo sapiens) (Q9Y3S1 whole entry): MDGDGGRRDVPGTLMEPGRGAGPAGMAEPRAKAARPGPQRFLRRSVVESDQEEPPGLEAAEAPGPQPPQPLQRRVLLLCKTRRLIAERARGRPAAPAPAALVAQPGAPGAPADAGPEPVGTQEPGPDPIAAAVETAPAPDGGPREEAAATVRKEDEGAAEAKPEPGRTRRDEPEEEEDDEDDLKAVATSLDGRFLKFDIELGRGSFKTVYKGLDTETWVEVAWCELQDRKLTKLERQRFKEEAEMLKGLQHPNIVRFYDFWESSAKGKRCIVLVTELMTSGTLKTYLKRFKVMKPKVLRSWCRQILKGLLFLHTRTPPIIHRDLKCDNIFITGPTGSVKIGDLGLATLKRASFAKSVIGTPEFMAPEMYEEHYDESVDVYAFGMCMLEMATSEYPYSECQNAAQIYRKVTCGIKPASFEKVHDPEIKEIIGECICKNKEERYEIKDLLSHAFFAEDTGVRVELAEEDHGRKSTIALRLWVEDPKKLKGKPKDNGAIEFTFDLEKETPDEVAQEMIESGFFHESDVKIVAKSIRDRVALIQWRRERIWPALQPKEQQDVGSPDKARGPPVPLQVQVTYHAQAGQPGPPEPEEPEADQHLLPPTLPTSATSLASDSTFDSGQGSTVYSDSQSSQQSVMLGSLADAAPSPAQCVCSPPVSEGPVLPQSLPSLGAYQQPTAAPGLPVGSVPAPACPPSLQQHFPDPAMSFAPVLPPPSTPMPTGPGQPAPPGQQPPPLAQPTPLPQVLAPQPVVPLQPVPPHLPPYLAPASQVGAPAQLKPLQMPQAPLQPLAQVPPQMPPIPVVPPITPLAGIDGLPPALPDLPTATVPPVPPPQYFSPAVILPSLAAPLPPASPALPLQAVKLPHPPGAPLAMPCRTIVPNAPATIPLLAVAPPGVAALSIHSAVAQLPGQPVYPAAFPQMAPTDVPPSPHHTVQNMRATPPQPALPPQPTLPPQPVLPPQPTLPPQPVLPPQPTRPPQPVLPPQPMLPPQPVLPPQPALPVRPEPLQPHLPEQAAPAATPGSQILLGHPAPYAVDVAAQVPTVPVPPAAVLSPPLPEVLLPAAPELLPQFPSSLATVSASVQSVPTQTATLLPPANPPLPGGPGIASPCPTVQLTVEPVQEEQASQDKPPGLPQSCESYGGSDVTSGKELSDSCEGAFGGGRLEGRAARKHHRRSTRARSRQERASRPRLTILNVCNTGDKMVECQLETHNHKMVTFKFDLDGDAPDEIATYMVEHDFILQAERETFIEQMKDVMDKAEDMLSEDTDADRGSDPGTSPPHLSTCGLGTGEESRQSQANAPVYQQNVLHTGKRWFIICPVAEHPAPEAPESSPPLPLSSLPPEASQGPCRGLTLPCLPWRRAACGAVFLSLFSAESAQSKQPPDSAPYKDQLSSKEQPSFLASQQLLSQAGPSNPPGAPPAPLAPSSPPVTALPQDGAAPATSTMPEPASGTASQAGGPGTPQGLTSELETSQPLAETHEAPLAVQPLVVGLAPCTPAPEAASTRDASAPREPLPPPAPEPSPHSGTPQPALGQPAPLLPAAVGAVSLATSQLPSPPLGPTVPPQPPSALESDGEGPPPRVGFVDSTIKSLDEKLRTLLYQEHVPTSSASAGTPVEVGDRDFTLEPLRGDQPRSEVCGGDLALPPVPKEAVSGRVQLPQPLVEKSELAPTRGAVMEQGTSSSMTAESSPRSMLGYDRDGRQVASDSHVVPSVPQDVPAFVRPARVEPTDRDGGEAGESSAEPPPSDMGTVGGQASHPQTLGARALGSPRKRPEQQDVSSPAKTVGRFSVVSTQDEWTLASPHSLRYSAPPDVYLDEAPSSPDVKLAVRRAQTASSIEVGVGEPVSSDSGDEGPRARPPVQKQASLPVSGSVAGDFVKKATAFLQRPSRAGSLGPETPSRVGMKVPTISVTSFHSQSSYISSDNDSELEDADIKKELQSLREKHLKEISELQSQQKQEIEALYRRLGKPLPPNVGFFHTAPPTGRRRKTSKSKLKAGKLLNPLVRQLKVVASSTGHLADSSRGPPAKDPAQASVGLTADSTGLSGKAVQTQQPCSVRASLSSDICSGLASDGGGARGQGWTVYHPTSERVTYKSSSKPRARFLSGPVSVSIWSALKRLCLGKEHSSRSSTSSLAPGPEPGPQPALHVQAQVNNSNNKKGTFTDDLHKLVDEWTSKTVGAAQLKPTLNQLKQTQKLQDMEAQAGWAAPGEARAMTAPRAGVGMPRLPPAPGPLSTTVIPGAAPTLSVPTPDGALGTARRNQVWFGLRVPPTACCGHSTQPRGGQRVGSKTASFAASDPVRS

Sequence of Angiopoietin-1 receptor (Homo sapiens) (Q02763 whole entry): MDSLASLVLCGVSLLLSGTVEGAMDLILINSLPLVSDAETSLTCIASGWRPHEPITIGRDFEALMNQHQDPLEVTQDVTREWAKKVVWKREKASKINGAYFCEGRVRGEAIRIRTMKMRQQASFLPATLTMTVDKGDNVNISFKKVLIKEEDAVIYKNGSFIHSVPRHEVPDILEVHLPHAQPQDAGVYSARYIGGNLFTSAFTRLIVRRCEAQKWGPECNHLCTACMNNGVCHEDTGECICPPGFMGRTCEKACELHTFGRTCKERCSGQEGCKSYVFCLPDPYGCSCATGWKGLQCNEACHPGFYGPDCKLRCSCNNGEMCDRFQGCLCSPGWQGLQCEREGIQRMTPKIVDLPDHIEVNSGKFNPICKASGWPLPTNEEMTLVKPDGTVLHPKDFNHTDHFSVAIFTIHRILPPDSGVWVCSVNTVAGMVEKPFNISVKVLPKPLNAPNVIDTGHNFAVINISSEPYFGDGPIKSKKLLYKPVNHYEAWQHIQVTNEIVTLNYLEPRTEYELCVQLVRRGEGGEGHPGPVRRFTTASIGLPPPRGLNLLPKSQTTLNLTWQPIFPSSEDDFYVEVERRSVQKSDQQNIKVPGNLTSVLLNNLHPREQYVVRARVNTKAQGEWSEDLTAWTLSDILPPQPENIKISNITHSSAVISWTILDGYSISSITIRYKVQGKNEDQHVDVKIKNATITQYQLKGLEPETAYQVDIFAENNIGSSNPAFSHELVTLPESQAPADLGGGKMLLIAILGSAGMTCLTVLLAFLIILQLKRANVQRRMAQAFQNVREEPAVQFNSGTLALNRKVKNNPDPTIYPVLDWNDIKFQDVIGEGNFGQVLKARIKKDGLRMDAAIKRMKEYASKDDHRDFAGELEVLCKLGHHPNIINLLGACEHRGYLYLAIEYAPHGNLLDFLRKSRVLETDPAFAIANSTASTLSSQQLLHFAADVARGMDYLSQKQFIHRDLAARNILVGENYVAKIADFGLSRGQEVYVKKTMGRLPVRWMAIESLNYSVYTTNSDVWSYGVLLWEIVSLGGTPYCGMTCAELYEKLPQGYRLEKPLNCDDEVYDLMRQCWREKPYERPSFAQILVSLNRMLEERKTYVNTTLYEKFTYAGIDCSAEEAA
Sequence of BDNF/NT-3 growth factors receptor (Homo sapiens) (Q16620 32-822 limits assumed): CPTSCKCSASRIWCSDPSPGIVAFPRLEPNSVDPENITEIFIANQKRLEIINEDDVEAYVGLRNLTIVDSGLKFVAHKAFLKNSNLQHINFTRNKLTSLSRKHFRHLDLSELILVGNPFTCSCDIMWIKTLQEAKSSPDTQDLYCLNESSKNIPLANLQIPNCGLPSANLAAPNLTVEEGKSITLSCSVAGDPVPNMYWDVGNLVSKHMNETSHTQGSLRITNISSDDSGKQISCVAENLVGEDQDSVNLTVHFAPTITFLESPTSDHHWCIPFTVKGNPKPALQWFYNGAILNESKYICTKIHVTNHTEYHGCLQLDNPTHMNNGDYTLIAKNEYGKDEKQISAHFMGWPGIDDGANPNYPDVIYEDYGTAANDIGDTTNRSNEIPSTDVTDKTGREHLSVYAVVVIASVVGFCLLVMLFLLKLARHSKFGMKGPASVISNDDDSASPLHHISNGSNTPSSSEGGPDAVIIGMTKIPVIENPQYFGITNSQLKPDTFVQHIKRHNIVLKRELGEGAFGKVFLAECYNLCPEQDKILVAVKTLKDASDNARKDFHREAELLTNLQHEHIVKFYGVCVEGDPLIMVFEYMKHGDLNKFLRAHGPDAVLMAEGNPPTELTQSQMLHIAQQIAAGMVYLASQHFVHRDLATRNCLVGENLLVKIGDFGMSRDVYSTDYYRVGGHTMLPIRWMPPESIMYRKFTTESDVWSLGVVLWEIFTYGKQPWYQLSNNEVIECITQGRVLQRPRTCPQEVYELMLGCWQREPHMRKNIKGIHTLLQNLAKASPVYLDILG
Sequence of High affinity nerve growth factor receptor (Homo sapiens) (P04629 33-796 limits assumed): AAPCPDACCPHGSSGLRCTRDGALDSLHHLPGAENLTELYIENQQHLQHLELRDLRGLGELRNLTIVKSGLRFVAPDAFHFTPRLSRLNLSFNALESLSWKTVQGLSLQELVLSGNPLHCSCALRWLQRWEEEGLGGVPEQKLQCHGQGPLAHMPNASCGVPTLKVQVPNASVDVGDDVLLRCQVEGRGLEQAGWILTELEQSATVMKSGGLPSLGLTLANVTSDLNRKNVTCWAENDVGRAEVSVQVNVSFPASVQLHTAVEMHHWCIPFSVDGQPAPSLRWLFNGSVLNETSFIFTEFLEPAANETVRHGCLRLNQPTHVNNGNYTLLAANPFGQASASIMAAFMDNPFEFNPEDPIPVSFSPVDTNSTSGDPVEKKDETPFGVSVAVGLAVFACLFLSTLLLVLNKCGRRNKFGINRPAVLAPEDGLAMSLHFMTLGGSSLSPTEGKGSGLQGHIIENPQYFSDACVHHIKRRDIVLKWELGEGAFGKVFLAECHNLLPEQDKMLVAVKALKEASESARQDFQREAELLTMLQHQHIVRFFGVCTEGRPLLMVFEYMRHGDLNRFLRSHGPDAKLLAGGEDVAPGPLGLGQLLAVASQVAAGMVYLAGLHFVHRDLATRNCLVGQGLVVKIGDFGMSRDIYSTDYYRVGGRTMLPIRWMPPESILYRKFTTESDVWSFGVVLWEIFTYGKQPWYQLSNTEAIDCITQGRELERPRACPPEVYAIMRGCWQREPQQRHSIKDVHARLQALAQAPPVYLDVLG

| Compound | residual activity [1] [%] | residual activity [2] [%] | residual activity [3] [%] | residual activity [4] [%] | residual activity [5] [%] | residual activity [6] [%] | residual activity [7] [%] | residual activity [8] [%] | residual activity [9] [%] | residual activity [10] [%] | residual activity [11] [%] | residual activity [12] [%] | residual activity [13] [%] | residual activity [14] [%] | residual activity [15] [%] | residual activity [16] [%] | residual activity [17] [%] | residual activity [18] | residual activity [19] [%] | residual activity [20] |
| --- | --- | --- | --- | --- | --- | --- | --- | --- | --- | --- | --- | --- | --- | --- | --- | --- | --- | --- | --- | --- |
| O=C1NC(=O)/C(=C\c2ccc3nccnc3c2)S1 | 92 | 58 | 86 | 98 | 79 | 75 | 83 | 127 | 96 | 126 | 94 | 100 | 93 | 104 | 82 | 99 | 63 | 93% (inactive) | 92 | 82% (inactive) |
| Cn1cnc2cc3c(Nc4cccc(Br)c4)ncnc3cc21 | 99 | 96 | 106 | 82 | 73 | 74 | 34 | 87 | 82 | 107 | 68 | 89 | 60 | 106 | 99 | 112 | 74 | 98% (inactive) | 95 | 105% (inactive) |
| Oc1c2ccccc2c2c3c(cccc13)N=N2 | 75 | 49 | 86 | 89 | 57 | 95 | 63 | 10 | -1 | 32 | 5 | 58 | 23 | 90 | 45 | 73 | 43 | 78% (inactive) | 36 | 79% (inactive) |
| Cc1nc(-c2ccccc2)c(-c2ccncc2)o1 | 100 | 88 | 98 | 103 | 42 | 100 | 122 | 117 | 95 | 55 | 53 | 86 | 88 | 118 | 112 | 104 | 104 | 109% (inactive) | 103 | 117% (inactive) |
| O=C(Nc1cccc(Nc2nccc(Nc3cccc(C(F)(F)F)c3)n2)c1)C1CC1 | 94 | 64 | 78 | 78 | 9 | 136 | 70 | 18 | 1 | 44 | -5 | 60 | 15 | 101 | 88 | 97 | 66 | 93% (inactive) | 85 | 104% (inactive) |
| COc1ccc(CNc2nc(N(CCO)CCO)nc3c2ncn3C(C)C)cc1 | 86 | 70 | 87 | 103 | 79 | 101 | 80 | 75 | 56 | 72 | 96 | 87 | 89 | 97 | 97 | 81 | 82 | 79% (inactive) | 46 | 88% (inactive) |
| CC(=O)O/N=C1\C(=C2\C(=O)Nc3cc(Br)ccc32)Nc2ccccc21 | 92 | 86 | 92 | 59 | 21 | 86 | 87 | 6 | 0 | 29 | 1 | 74 | 19 | 93 | 101 | 95 | 66 | 99% (inactive) | 97 | 104% (inactive) |
| Nc1ccc2ncnc(NCCc3ccc(Oc4ccccc4)cc3)c2c1 | 89 | 58 | 98 | 84 | 30 | 114 | 66 | 89 | 56 | 82 | 58 | 80 | 61 | 121 | 108 | 103 | 87 | 106% (inactive) | 95 | 110% (inactive) |
| N#C/C(=C(\N)Sc1ccc(N)cc1)c1ccccc1C(F)(F)F | 99 | 82 | 67 | 93 | 63 | 111 | 87 | 90 | 85 | 78 | 72 | 74 | 86 | 119 | 107 | 95 | 94 | 101% (inactive) | 95 | 101% (inactive) |
| CCOc1cc2ncnc(Nc3cccc(Br)c3)c2cc1OCC | 99 | 83 | 67 | 74 | 38 | 48 | 46 | 87 | 43 | 116 | 88 | 75 | 24 | 94 | 78 | 96 | 71 | 99% (inactive) | 74 | 102% (inactive) |
| NC(=O)c1ccc2[nH]c(-c3ccc(Oc4ccc(Cl)cc4)cc3)nc2c1 | 101 | 80 | 95 | 106 | 92 | 109 | 131 | 78 | 54 | 103 | 101 | 96 | 92 | 97 | 93 | 90 | 87 | 88% (inactive) | 82 | 90% (inactive) |
| Cc1ccc(NC2=CC(=O)c3sc(C)nc3C2=O)cc1 | 92 | 98 | 86 | 85 | 93 | 100 | 99 | 89 | 88 | 102 | 93 | 80 | 83 | 101 | 100 | 96 | 100 | 89% (inactive) | 88 | 88% (inactive) |
| Oc1n[nH]c2nnc(-c3c(-c4ccccc4)nn4ccccc34)cc12 | 82 | 93 | 83 | 85 | 66 | 97 | 93 | 83 | 70 | 98 | 84 | 73 | 67 | 91 | 91 | 92 | 95 | 89% (inactive) | 82 | 93% (inactive) |

Reference: ChEMBL document CHEMBL2218924, “A broad activity screen in support of a chemogenomic map for kinase signalling research and drug discovery” (Biochem J, 2013)
